PubChem BioAssay (NCATS)
Results filed as inconclusive are left out. Where a call stands in place of a potency, no number is given. Unmarked numbers belong to inactive results. The source made the active and inactive calls. Calls follow the shape of the dose curve; as a rule, active = well fitted curve in the direction sought with a large enough effect; inconclusive = small, poorly fitted or top-dose-only effect, or another doubt; inactive = no such curve, though single readings can be large; an effect the other way counts as inactive or inconclusive.

Assay: Primary qHTS for inhibitors of nuclear receptor binding SET domain protein 2 (NSD2) in an isogenic RCH-ACV NSD2 p.E1099K mutant (9B) (AID 1645876)
Conditions: RCH-ACV NSD2 E1099K (9B) viability, CellTiter-Glo, 72 h; series mostly up to 44.9 µM
Also: nearly all actives have a fitted effect of over 70% in size.

Q: For `O=C(O[C@H]1[C@@H]2C=CO[C@@H](O[C@@H]3O[C@H](CO)[C@@H](O)[C@H](O)[C@H]3O)[C@@H]2[C@@]2(CO)O[C@@H]12)c1ccc(O)c(O)c1`, which Potency is on record?
A: inactive

Q: Which Potency does the source give for `C[C@@H]1O[C@@H](OC[C@H]2O[C@@H](OCCc3ccccc3)[C@H](O)[C@@H](O)[C@@H]2O)[C@H](O)[C@H](O)[C@H]1O` here?
A: inactive

Q: For `C=C1CC23CCC4[C@@](C)(CCC[C@@]4(C)C(=O)O)C2CCC1C3` (some centres not stated), which Potency is on record?
A: inactive

Q: With `CCC[C@@H]1C[C@@H](C(=O)N[C@@H]([C@H]2O[C@H](SC)[C@H](OP(=O)(O)O)[C@@H](O)[C@H]2O)[C@H](C)Cl)N(C)C1` as the compound, how does the Potency read?
A: inactive

Q: For `CC(=O)OC1C=C(C(=O)O)C2(CO)CCC(C)C(C)(CCc3ccoc3)C2C1` (configuration not stated), which Potency is on record?
A: inactive

Q: Which Potency does the source give for `COC1=CC(=O)O[C@@H](/C=C/c2ccccc2)[C@@H]1O` here?
A: inactive

Q: With `CC1CCC2(C(=O)OC3OC(COC4OC(CO)C(O)C(O)C4O)C(O)C(O)C3O)CCC3(C)C(=CCC4C5(C)CCC(O)C(C)(C(=O)O)C5CCC43C)C2C1(C)O` (configuration not stated) as the compound, how does the activity change, negative = viability loss read?
A: 1.95% [at 9.23 µM]

Q: With `COc1ccc2c3c1O[C@H]1C[C@@H](O)C=C[C@@]31CCN(C)C2` as the compound, how does the Potency read?
A: inactive

Q: With `NC1CCC(N[C@@H]2C[C@H]2c2ccccc2)CC1` (some centres not stated) as the compound, how does the Potency read?
A: inactive

Assay: Primary qHTS for inhibitors of nuclear receptor binding SET domain protein 2 (NSD2) in an RCH-ACV wild type WT cells (2C) (AID 1645877)
Conditions: RCH-ACV (leukaemia line) NSD2 WT (2C) viability, CellTiter-Glo, 72 h; series mostly up to 44.9 µM

Q: For `C=C1CC2C3(C)C(O)CC(=O)C(C)(C)C3C(OC(C)=O)C(OC(C)=O)C2(C)C2C(=O)OC(C)(C(=O)OC)C(=O)C12C` (configuration not stated), which Potency is on record?
A: inactive

Q: Which Potency does the source give for `OCCc1ccc(O[C@@H]2O[C@H](CO)[C@@H](O)[C@H](O)[C@H]2O)c(O)c1` here?
A: inactive

Q: For `C/C(=C/CO)CC[C@@H]1[C@@]2(C)CCC[C@](C)(C(=O)O)C2CC[C@@]1(C)O` (some centres not stated), which Potency is on record?
A: inactive

Q: For `CC1=C2[C@@H]([C@H](C)CC[C@H]2/C=C(\C)C(=O)O)[C@H](O)C1`, which Potency is on record?
A: inactive

Q: With `COC12CC3C(C(C)C1=CC(=O)O2)C(O)C(OC(C)=O)C1C(C)(C)C(OC(C)=O)CCC31C` (configuration not stated) as the compound, how does the Potency read?
A: inactive

Q: Which Potency does the source give for `CC(=O)OC1C(O)CC(O[C@@H]2O[C@H](CO)[C@@H](O)[C@H](O)[C@H]2O)C2CCC3C(=O)OC(c4ccoc4)CC3(C)C21` (some centres not stated) here?
A: inactive

Q: With `COc1cc(C[C@H]2COC(=O)[C@@H]2Cc2ccc(O)c(OC)c2)ccc1O` as the compound, how does the Potency read?
A: inactive

Q: Which Potency does the source give for `CC1=CC(=O)C[C@H]2[C@@H]1CC[C@@H](C)[C@]21CO[C@H](c2ccoc2)C1=O` here?
A: inactive

Q: With `C=C1CC/C=C(/CO)C(=O)C[C@@H]2[C@@H]1CC2(C)C` as the compound, how does the Potency read?
A: inactive

Q: With `CCOc1c2c(c(OCC)c3ccccc13)C(=O)N(c1ccc(CC(=O)NS(=O)(=O)c3ccccc3)cc1)C2` as the compound, how does the Potency read?
A: inactive

Q: For `O=C(/C=C/c1ccc(O)cc1)OC[C@]12O[C@H]1[C@@H](O)[C@@H]1C=CO[C@@H](O[C@@H]3O[C@H](CO)[C@@H](O)[C@H](O)[C@H]3O)[C@@H]12`, which Potency is on record?
A: inactive

Q: For `CC(C)C(C#N)O[C@@H]1O[C@H](CO[C@@H]2OC[C@](O)(CO)[C@H]2O)[C@@H](O)[C@H](O)[C@H]1O` (some centres not stated), which Potency is on record?
A: inactive

Q: For `C=C1[C@H]2[C@H](O[C@@H]3O[C@H](COC(=O)/C=C/c4cc(OC)c(O)c(OC)c4)[C@@H](O)[C@H](O)[C@H]3O)OC=C(C(=O)O)[C@H]2C[C@@H]1O`, which Potency is on record?
A: inactive

Q: With `CC1(C)CC2C3=CCC4C5(C)CCC(OC6OC(C(=O)O)C(O)C(O)C6OC6OC(CO)C(O)C(O)C6OC6OC(CO)C(O)C(O)C6O)C(C)(CO)C5CCC4(C)C3(C)CCC2(C)C(OC2OCC(O)C(OC3OC(CO)C(O)C(O)C3O)C2O)C1O` (configuration not stated) as the compound, how does the activity change, negative = cell killing read?
A: -4.93% [at 9.23 µM]

Q: Which Potency does the source give for `CCC[C@@H]1C[C@@H](C(=O)N[C@H](C(C)Cl)[C@H]2O[C@H](SC)[C@H](O)[C@@H](O)[C@H]2O)N(C)C1` (some centres not stated) here?
A: inactive

Q: Which Potency does the source give for `CC1CCC(=O)CC(O)C(O)CC(=O)O1` (configuration not stated) here?
A: inactive

Q: Which Potency does the source give for `CC(O)C(O)/C=C/C=C/C(=O)O[C@@H]1C=C2COC(=O)[C@]2(O)[C@@]2(C)CCCC(C)(C)C12` (some centres not stated) here?
A: inactive

Q: With `COC1=CC(=O)O[C@@H](CCc2ccccc2)[C@@H]1O` as the compound, how does the Potency read?
A: inactive

Q: With `COc1ccc2c(c1)OC[C@]1(O)c3cc4c(cc3O[C@H]21)OCO4` as the compound, how does the Potency read?
A: inactive

Q: Which Potency does the source give for `Cc1nnc(C(C)C)n1C1CC2CCC(C1)N2CCC(NC(=O)C1CCC(F)(F)CC1)c1ccccc1` (configuration not stated) here?
A: inactive

Q: With `CC1=C2C=C(CO)C(CO)CCC2(C)CCC1=O` (configuration not stated) as the compound, how does the Potency read?
A: inactive

Q: With `C=CC(C)(C)O[C@@H]1O[C@H](CO[C@@H]2OC[C@](O)(CO)[C@H]2O)[C@@H](O)[C@H](O)[C@H]1O` as the compound, how does the Potency read?
A: inactive

Q: For `COC(=O)C1=CO[C@@H](O[C@@H]2O[C@H](CO)[C@@H](O)[C@H](O)[C@H]2O)[C@@H]2[C@@](C)(O)[C@@H](O)C[C@]12O`, which Potency is on record?
A: inactive
